Consider 37 targets from the supplement of paper PMC11006884.

Targets with a hit are over-represented here; the source holds about 6,500 in all. About 2% of all pairs of compound and target were hits.

Chain of UniProt P04075 (P04075 whole entry, looked up): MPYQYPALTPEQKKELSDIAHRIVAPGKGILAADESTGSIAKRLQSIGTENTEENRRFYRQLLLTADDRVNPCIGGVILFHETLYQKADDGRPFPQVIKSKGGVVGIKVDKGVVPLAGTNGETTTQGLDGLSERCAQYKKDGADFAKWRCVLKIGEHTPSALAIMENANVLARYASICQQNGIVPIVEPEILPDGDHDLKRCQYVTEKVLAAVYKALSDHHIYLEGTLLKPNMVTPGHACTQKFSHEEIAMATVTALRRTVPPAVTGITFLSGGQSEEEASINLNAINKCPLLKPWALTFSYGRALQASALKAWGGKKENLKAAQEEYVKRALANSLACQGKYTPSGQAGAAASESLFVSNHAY
Chain of UniProt P47756 (P47756 whole entry, looked up): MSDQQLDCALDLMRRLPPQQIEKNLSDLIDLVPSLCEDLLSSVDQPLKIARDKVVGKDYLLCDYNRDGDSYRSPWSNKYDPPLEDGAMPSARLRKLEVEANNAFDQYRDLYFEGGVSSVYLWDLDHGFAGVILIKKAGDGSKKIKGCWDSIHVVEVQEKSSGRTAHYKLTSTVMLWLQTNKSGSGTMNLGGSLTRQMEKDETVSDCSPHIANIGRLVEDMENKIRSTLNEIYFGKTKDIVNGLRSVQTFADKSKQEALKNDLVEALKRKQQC
Chain of UniProt P50991 (P50991 whole entry, looked up): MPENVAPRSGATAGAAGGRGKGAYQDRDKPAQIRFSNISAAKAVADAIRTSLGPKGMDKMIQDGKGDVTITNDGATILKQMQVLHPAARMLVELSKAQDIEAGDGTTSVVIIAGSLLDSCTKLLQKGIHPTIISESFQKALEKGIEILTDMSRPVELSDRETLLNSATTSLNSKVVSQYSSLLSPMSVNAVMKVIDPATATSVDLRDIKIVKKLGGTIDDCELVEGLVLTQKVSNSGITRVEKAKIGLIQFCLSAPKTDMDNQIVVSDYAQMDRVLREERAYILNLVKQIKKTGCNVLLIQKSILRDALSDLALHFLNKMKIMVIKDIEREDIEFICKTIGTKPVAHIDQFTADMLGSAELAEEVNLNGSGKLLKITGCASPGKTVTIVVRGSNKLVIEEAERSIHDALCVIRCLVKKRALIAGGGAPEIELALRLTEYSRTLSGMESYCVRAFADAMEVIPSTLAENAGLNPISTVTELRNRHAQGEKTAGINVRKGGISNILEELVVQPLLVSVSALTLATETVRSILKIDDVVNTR
Chain of UniProt P51570 (P51570 whole entry, looked up): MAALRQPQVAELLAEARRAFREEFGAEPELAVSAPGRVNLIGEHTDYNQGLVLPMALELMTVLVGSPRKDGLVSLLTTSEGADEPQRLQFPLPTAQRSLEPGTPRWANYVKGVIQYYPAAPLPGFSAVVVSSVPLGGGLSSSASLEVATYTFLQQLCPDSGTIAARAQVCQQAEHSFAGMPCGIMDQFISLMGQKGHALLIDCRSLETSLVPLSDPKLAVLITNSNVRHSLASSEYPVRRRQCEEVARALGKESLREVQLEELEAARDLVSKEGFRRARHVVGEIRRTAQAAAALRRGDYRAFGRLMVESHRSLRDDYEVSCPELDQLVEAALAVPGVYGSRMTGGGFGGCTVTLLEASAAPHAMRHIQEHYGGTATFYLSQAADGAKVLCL
Chain of UniProt P49327 (P49327 whole entry, looked up): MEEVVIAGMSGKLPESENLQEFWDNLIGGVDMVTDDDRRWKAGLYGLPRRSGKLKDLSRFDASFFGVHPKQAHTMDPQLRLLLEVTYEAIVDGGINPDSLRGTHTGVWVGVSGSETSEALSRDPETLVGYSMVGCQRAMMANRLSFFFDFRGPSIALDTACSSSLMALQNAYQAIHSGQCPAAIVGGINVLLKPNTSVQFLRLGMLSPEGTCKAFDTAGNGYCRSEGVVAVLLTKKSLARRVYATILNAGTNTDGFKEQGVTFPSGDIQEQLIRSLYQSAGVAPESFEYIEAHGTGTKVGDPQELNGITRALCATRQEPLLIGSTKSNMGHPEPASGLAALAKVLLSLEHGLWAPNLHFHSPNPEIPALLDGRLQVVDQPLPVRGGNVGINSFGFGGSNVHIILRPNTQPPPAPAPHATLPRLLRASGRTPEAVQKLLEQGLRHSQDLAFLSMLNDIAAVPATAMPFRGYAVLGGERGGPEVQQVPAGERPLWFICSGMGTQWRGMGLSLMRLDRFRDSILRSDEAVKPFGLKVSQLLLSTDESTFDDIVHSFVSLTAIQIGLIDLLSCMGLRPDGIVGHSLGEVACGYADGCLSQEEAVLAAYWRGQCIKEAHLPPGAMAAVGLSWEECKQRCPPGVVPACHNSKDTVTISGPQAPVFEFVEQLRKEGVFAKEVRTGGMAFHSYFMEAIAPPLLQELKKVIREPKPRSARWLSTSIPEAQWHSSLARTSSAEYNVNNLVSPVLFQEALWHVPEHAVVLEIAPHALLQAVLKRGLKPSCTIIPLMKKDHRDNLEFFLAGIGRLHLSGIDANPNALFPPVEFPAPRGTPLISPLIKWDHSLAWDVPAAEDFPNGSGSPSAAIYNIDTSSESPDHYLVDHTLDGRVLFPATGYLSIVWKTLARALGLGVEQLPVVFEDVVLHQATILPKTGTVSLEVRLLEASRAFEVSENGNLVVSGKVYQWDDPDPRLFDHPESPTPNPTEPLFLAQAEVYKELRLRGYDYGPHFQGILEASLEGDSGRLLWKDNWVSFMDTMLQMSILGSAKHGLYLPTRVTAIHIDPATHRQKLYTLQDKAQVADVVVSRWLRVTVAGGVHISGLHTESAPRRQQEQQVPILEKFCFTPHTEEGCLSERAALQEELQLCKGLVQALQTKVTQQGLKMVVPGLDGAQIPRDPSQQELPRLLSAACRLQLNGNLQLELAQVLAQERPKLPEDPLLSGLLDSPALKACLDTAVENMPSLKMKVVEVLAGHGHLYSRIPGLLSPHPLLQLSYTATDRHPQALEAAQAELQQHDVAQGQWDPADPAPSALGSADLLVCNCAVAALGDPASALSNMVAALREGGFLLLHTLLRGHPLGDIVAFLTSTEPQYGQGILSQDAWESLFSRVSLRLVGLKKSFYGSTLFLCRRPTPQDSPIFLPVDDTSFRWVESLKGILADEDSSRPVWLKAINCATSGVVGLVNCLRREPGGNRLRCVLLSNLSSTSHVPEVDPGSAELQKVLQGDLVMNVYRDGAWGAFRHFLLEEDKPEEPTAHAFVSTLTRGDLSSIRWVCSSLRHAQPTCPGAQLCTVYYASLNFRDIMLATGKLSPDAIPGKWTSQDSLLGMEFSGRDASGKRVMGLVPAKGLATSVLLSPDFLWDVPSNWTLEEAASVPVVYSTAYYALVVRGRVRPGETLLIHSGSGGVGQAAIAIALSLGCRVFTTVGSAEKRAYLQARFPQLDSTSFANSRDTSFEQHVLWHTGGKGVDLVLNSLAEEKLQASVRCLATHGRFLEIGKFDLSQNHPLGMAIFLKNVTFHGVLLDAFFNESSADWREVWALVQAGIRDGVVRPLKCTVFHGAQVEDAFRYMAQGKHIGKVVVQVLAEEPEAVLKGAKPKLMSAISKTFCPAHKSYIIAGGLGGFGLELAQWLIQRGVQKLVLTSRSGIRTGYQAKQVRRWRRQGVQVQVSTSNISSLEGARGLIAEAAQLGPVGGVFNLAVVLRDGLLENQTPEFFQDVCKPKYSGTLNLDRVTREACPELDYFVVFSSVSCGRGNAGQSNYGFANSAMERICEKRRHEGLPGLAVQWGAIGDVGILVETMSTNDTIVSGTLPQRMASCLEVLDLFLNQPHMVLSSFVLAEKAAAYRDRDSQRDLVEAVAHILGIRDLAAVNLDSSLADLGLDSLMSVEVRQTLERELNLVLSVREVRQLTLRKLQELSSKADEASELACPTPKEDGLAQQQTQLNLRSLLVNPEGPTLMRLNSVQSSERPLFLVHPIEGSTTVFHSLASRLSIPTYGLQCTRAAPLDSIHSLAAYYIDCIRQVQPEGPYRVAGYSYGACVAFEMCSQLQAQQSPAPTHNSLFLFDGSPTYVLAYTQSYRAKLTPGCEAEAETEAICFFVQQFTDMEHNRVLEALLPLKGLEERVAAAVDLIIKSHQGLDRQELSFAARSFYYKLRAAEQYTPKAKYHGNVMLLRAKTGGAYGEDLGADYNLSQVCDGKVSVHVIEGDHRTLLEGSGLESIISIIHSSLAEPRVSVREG
Chain of UniProt P33981 (P33981 whole entry, looked up): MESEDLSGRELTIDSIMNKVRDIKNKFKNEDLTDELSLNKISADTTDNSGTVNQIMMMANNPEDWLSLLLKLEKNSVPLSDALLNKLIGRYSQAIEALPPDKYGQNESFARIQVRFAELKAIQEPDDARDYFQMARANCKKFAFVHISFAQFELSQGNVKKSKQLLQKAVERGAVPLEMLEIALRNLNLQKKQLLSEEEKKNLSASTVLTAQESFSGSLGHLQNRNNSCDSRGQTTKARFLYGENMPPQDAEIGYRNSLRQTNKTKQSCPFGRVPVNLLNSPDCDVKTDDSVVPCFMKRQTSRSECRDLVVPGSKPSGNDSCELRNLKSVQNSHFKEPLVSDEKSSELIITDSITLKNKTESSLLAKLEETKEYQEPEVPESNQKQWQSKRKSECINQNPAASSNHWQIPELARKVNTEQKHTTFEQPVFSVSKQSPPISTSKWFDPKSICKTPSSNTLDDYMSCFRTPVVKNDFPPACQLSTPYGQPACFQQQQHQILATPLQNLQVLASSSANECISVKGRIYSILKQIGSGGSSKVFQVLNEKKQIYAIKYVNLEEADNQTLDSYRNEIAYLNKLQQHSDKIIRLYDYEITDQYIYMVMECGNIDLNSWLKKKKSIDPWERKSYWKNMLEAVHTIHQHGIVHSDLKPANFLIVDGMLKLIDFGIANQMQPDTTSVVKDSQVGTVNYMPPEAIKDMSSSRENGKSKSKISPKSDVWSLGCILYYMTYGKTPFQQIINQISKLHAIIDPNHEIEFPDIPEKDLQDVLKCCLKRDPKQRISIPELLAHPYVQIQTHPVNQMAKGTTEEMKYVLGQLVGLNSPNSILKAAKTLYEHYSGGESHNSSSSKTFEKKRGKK

Compound in the test: COC(=O)C#Cc1ccccc1 [methyl 3-phenylpropiolate]
Kind of test: log2 ratio of iodoacetamide-alkyne labeling of the cysteine site, DMSO over compound (competition); higher = stronger covalent engagement of the cysteine by the compound, active = 1 or more. As to conditions: 500 µM; treatment time 1 h; system: HEK293T cell lysate. Summed up:
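The log2 competition ratio per cysteine is defined as mean reporter intensity in control channels over mean reporter intensity in compound channels. Lysate from HEK293T cells (2 mg/mL) received electrophile (500 µM) or vehicle for 1 h at ambient temperature, followed by iodoacetamide alkyne for 1 h. Samples were clicked to sCIP-TMT reagents, pooled, trypsin-digested overnight at 37 °C, streptavidin-enriched, acid-eluted and run on Orbitrap Eclipse LC-MS/MS with FAIMS, with quantification in FragPipe. Three replicates with duplicate channels were used, and any cysteine quantified in only one replicate was excluded.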
Regarding UniProt P28482_C254, the “log2 ratio of iodoacetamide-alkyne labeling” value (shortened to “log2 ratio”) is -0.0158 (inactive). The figure for CCT4 C252 (UniProt P50991) is -0.0169 (inactive). The figure for HNRNPM C653 (UniProt P52272) is 0.0149 (inactive). Turning to ANXA7 C327 (UniProt P20073), the “log2 ratio” value was 0.191 (inactive). As for PGLS C32 (UniProt O95336), the “log2 ratio” value is 0.724 (inactive). For the target ANXA7 C285 (UniProt P20073), the “log2 ratio” value is 0.0794 (inactive). With PRKCSH C500 (UniProt P14314), the “log2 ratio” value is 0.513 (inactive).

Turning to BSG C242 (UniProt P35613), the “log2 ratio” value was 0.215 (inactive). Turning to CCT3 C475 (UniProt P49368), the “log2 ratio” value was 0.185 (inactive). For the target IDH3G C81 (UniProt P51553), the “log2 ratio” value is 0.412 (inactive). For the target HCFC1 C1872 (UniProt P51610), the “log2 ratio” value was 1.32 (active).

In the case of IMPDH2 C140 (UniProt P12268), the “log2 ratio” value is 1.11 (active). Take POLR1A C613 (UniProt O95602): the “log2 ratio” value was 0.472 (inactive).

For the target SRI C194 (UniProt P30626), the “log2 ratio” value was -0.125 (inactive). As for PHKA1 C1082 (UniProt P46020), the “log2 ratio” value was 0.236 (inactive). With RPS17 C35 (UniProt P08708), the “log2 ratio” value is -0.00485 (inactive). For the target ALDOA C202 (UniProt P04075), the “log2 ratio” value is -0.0261 (inactive). For HNRNPM C114 (UniProt P52272), the “log2 ratio” value is -0.0182 (inactive). The figure for UniProt P17812_C218 is -0.193 (inactive). Consider RANBP2 C82 (UniProt P49792), for which the “log2 ratio” value was 0.564 (inactive). Consider GALK1 C351 (UniProt P51570), for which the “log2 ratio” value is 0.243 (inactive). To AKT2 C297 (UniProt P31751) belongs 0.698 (inactive); to TTK C284 (UniProt P33981), 0.53 (inactive). Consider CAPZB C206 (UniProt P47756), for which the “log2 ratio” value is 0.316 (inactive).

Turning to UniProt P0DN79_C15, the “log2 ratio” value is 2.27 (active). Turning to UniProt P10155_C71, the “log2 ratio” value was 0.136 (inactive). The figure for CAST C413 (UniProt P20810) is 0.756 (inactive); for UniProt O96017_C539 it is 0.494 (inactive); for SMC2 C326 (UniProt O95347) it is 0.547 (inactive).

As to MYH9 C1379 (UniProt P35579), the “log2 ratio” value was 0.164 (inactive). Take CAST C408 (UniProt P20810): the “log2 ratio” value was 1.01 (active).

UniProt P41250_C616: the “log2 ratio” value was -0.119 (inactive). As to BPNT1 C206 (UniProt O95861), the “log2 ratio” value was 0.27 (inactive). MAP1B C2065 (UniProt P46821): the “log2 ratio” value is 0.623 (inactive).

For UniProt P49840_C398, the “log2 ratio” value was 0.241 (inactive).

As to FASN C1548 (UniProt P49327), the “log2 ratio” value was -0.00359 (inactive). Turning to UniProt P42677_C77, the “log2 ratio” value is 1.73 (active).
